In assay [1] the target is Cellular tumor antigen p53 (Homo sapiens) (UniProt P04637). Put plainly: Primary qHTS for small molecule compounds that upregulate eGFP-tagged delta133p53alpha (in N-terminal) cells. (AID 2060322). Further: nearly all actives have a fitted effect of over 75% in size. Further: potency means the concentration at half of the fitted maximal effect.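 On activation: series mostly up to about 56 µM; 0% = DMSO vehicle and 100% = reference activator.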 The conditions noted are these: NCI-H358 eGFP-delta133p53alpha fluorescence, 24 h; activation: hits give high values. The gist of the method: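 NCI-H358 cells pre-induced 24 h with 10 ng/ml doxycycline to express N-terminal eGFP-delta133p53alpha, then dosed 24 h at 37C without doxycycline; fixed, Hoechst-stained, GFP intensity by laser scanning cytometry, normalized to DMSO (0%) and 57.5 uM 5-azacytidine (100%).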
Sequence of Cellular tumor antigen p53 (Homo sapiens) (P04637 whole entry, looked up): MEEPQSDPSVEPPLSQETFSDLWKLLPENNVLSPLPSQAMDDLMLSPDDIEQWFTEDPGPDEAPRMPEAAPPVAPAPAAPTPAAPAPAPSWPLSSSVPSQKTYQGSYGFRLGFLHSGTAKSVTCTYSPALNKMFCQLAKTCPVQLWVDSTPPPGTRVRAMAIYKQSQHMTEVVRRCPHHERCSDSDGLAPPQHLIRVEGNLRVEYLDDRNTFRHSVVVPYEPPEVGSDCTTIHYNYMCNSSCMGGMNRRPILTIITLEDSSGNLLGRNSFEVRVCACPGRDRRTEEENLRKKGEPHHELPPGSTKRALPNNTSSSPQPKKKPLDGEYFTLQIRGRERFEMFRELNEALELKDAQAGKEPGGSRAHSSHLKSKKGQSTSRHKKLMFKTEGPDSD

The target in assay [2] is Aldehyde dehydrogenase, mitochondrial (Homo sapiens) (UniProt P05091). Nature of the assay: qHTS for Inhibitors of the Aldehyde Dehydrogenase Family (ALDH2) Primary screen (AID 2061308;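 further: plate controls were vehicle for no effect and reference inhibitor for full effect; nearly all actives have a fitted effect of over 55% in size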). (In qHTS, concentration-response curves come from the screen itself.)
Assay [3] concerns the target Retinaldehyde dehydrogenase 3 (Homo sapiens) (UniProt P47895). Put plainly: qHTS for Inhibitors of the Aldehyde Dehydrogenase Family (ALDH1A3) Primary screen (AID 2061315).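 Further: plate controls were DMSO vehicle for no effect and reference inhibitor for full effect.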

Molecules are shown by their SMILES. Results filed as inconclusive are left out. A number with no mark means an inactive call. The source made the active and inactive calls. The call rests on the fitted dose curve; in most records, active means well fitted curve in the direction sought with a large enough effect; inconclusive means small, poorly fitted or top-dose-only effect, or another doubt; inactive means no such curve, though single readings can be large; an effect the other way counts as inactive or inconclusive.

`CC(=O)O[C@@H]1[C@H](O[C@@H]2OC[C@](O)(CO)[C@H]2O)[C@@H](O[C@@H]2O[C@@H](C)[C@H](O)[C@@H](O[C@@H]3O[C@H](CO)[C@@H](O)[C@H](O)[C@H]3O)[C@H]2O)[C@H](OC(=O)[C@]23CCC(C)(C)C[C@H]2C2=CCC4[C@@]5(C)C[C@H](O)[C@H](O[C@@H]6O[C@H](C(=O)O)[C@@H](O)[C@H](O)[C@H]6O)[C@@](C)(C(=O)O)C5CC[C@@]4(C)[C@]2(C)CC3)O[C@@H]1C` (some centres not stated): the activation in assay [1] was -16.8%. In addition, the figures for the activity change, negative = inhibition in assay [2] and in assay [3] were 3.67% [at 11.2 µM] and -13.4% [at 11.2 µM], respectively.
For `COc1ccc(CNCc2cccc3ccccc23)cc1`, the activation in assay [1] is -2.33%. Besides, the Potency result in assay [2] and in assay [3] was “inactive” in each case.
Take `N#Cc1ccc2ncnc(NCCc3ccccc3)c2c1`: the activation in assay [1] was -3.57%. Moreover, the Potency entry in assay [2] and in assay [3] was “inactive” in each case.
As for `CN1CCc2cc3c(cc2C(=O)Cc2cc4c(cc2C1)OCO4)OCO3`, the activation in assay [1] is -8.04%. Further, the Potency entry in assay [2] and in assay [3] was “inactive” each time.
`c1ccc(Cc2ncc3c(n2)CCNCC3)cc1`: the activation in assay [1] was 7%. The Potency result in assay [2] and in assay [3] was “inactive” each time.
Regarding `C[C@@]1(O)[C@H](O)[C@@H](CO)O[C@H]1n1cnc2c(=O)[nH]c(N)nc21`, in assay [1], the activation is -12.3%. The Potency entry in assay [2] and in assay [3] was “inactive” throughout.
`CN1CCN(C(=O)c2cc3cc(Cl)ccc3[nH]2)CC1`: the activation in assay [1] is -0.893%. Further, the Potency result in assay [2] and in assay [3] was “inactive” throughout.
Regarding `C[C@@]12C(=O)N(c3ccc(C(=O)Nc4cccc5cccnc45)cc3)C(=O)[C@@H]1[C@@H]1C=C[C@H]2C1`, in assay [1], the activation is 18.3%. Also, the Potency result in assay [2] and in assay [3] was “inactive” in each case.
On to `Nc1nonc1C(=Nc1ccc(F)c(Cl)c1)NO`, for which the activation in assay [1] is -6.33%. In addition, the Potency result in assay [2] and in assay [3] was “inactive” in each case.
Regarding `C/C=C(\C)C(=O)OC[C@H]1O[C@H](O[C@H]2O[C@H](CO)[C@@H](O)[C@H](O)[C@H]2O[C@@H]2O[C@H](CO)[C@@H](O)[C@H](O)[C@H]2O)[C@H](O[C@@H]2O[C@H](CO)[C@@H](O)[C@H](O)[C@H]2O)[C@@H](O)[C@@H]1O`, the activation in assay [1] is -3.82%. Also, the Potency result in assay [2] and in assay [3] was “inactive” throughout.
With `O=C(Nc1ccccc1-c1cn2c(CN3CCNCC3)csc2n1)c1ccc2ccccc2n1`, the activation in assay [1] was 11%. Also, the Potency result in assay [2] and in assay [3] was “inactive” each time.
Regarding `O=C(O)CCc1cccc(O[C@@H]2O[C@H](CO)[C@@H](O)[C@H](O)[C@H]2O)c1O`, the activation in assay [1] is -6.87%. Moreover, the Potency entry in assay [2] and in assay [3] was “inactive” throughout.
With `CC(=O)OCCC(C)CCC1C(C)(O)CCC2C(C)(C)CCCC21C` (configuration not stated), the activation in assay [1] is 6.87%. Moreover, the Potency entry in assay [2] and in assay [3] was “inactive” in each case.
As for `C=C1CC23CC1CCC2C12OC(=O)C(C)(C(O)CC1O)C2C3C(=O)O` (configuration not stated), the activation in assay [1] is -7.14%. Also, the Potency result in assay [2] and in assay [3] was “inactive” each time.
For the compound `COc1ccc(C#Cc2ccc(C(=O)N3CCC[C@@H](O)C3)c(F)c2)cc1`, the activation in assay [1] was -8.04%. The Potency entry in assay [2] and in assay [3] was “inactive” throughout.
For the compound `CC(=O)OCC1OC(O[C@H]2CC[C@@]3(C)C(CC[C@]4(C)C3CC=C3[C@@H]5CC(C)(C)CC[C@]5(C(=O)O)CC[C@]34C)[C@]2(C)CO)C(O)C(O)C1OC1OC(C)C(O)C(OC2OCC(O)C(O)C2O)C1O` (some centres not stated), in assay [1], the activation is -6.11%. Further, the Potency entry in assay [2] and in assay [3] was “inactive” in each case.
With `OCCc1ccc(O[C@@H]2O[C@H](CO)[C@@H](O)[C@H](O)[C@H]2O)cc1`, the activation in assay [1] is -7.14%. The Potency result in assay [2] and in assay [3] was “inactive” in each case.
As to `CCN1CCN(Cc2ccc(-c3cc4c(NC(C)c5ccccc5)ncnc4[nH]3)cc2)CC1` (configuration not stated), in assay [1], the Potency is 26.9 µM (active). For the same compound, the Potency result in assay [2] and in assay [3] was “inactive” in each case.
With `C=C[C@@]1(C)CCC2C(=CCC3[C@]2(C)CCC[C@@]3(C)C(=O)O)C1` (some centres not stated), the activation in assay [1] is -12.2%. The Potency result in assay [2] and in assay [3] was “inactive” throughout.

The values are drawn from PubChem BioAssay (NCATS).
